In the OligoGym collection:
Further: reference of the scale not given here.

Each sequence was assayed against GRIA1 (assay: pooled miR-30 sensor sort-seq; sequence = guide strand). Details: shRNA.
For TCCATCACTGACAATCTCCAGA, the sensor-assay potency score (higher = more potent) was -1.21.
Sequence TTATCGTACCACCATTTGCTTT has a sensor-assay potency score (higher = more potent) of -1.73.
TTCTCTAGCTTTATAATCTGGC gave a sensor-assay potency score (higher = more potent) of -0.406.
TTGTCTTGTCCTTACTTCCGGA gave a sensor-assay potency score (higher = more potent) of -0.41.
Work on TTTGTTTAAGTCAATGTCCATG yielded a sensor-assay potency score (higher = more potent) of -1.06.
TTGACTGCTGTCACCTGCCAGT showed a sensor-assay potency score (higher = more potent) of -0.603.
TTTCTGTCTGCTTCGCTAGGTC gave a sensor-assay potency score (higher = more potent) of -0.0532.
TAAACCTTCAAATCGCACCTGC showed a sensor-assay potency score (higher = more potent) of 0.232.
With TATCGTACCACCATTTGCTTTT the sensor-assay potency score (higher = more potent) was -0.245.
TATAACTTCTTCCCGGACCAAA was tested, and the sensor-assay potency score (higher = more potent) was -1.38.
TTTCTCATTAAACTGCACGTTT showed a sensor-assay potency score (higher = more potent) of -0.314.
In the case of AAATCTATAACTTCTTCCCGGA, the sensor-assay potency score (higher = more potent) was 0.0312.

Each sequence was assayed against GRIK2 in the same assay as above. Details: shRNA.
Work on TTGTCCATTGGCATCATCCTGG yielded a sensor-assay potency score (higher = more potent) of -0.234.
Sequence TAGAGCAGCATCAGTCGTCATA has a sensor-assay potency score (higher = more potent) of -0.889.
Sequence TCGAACATAGGTAATAGCCAGT has a sensor-assay potency score (higher = more potent) of -0.567.
In the case of TTAATTAGACTCATAAAGCGGG, the sensor-assay potency score (higher = more potent) was 0.186.
Work on TTTATGTCGATTACACTGCAAG yielded a sensor-assay potency score (higher = more potent) of -0.937.
In the case of TTGACCAGCACTGACTGCCTTC, the sensor-assay potency score (higher = more potent) was -0.29.
For TACACTGCAAGGAACTGACTGT, the sensor-assay potency score (higher = more potent) was 0.034.
With TACTGCTCCATATTCTATCTTG the sensor-assay potency score (higher = more potent) was -0.199.
In the case of TTGAGTCGAAGATTATACCTTG, the sensor-assay potency score (higher = more potent) was 0.358.
Sequence TTTGTTGTCTGACACCTGGTGC has a sensor-assay potency score (higher = more potent) of 0.0104.
TTCTTCATTACTTTTGACCAGC showed a sensor-assay potency score (higher = more potent) of -0.437.
In the case of TTTGTTTAGCTAAATCATCAGC, the sensor-assay potency score (higher = more potent) was -0.527.

What follows are sequences tested against GRIPAP1 in the same assay as above. Details: shRNA.
TTCCATTGCTAGCTCATCCAGC showed a sensor-assay potency score (higher = more potent) of -0.174.
With TTTGTGATCAGCTTCCTTCCGT the sensor-assay potency score (higher = more potent) was 0.395.
Sequence TTTCTTTTTCAGTTTCTCGGAG has a sensor-assay potency score (higher = more potent) of -0.138.
In the case of TTTGCTGAACTCCTTATCCAAG, the sensor-assay potency score (higher = more potent) was -1.41.
For TTCCTTGCTGAACTCGGCCATT, the sensor-assay potency score (higher = more potent) was -1.52.
TATTTCTTGAAGTTGTTCCAGC showed a sensor-assay potency score (higher = more potent) of -0.115.
With TTGAAGTTCTTCCACTGTCTGC the sensor-assay potency score (higher = more potent) was -0.043.
For TTCCTGTGCATCTGCACTCTGG, the sensor-assay potency score (higher = more potent) was -1.21.
With TTGTGATCAGCTTCCTTCCGTT the sensor-assay potency score (higher = more potent) was -0.347.
With TTCTTGAAGTTGTTCCAGCAGT the sensor-assay potency score (higher = more potent) was -0.658.
In the case of TTCTTTTTCAGTTTCTCGGAGA, the sensor-assay potency score (higher = more potent) was -0.31.
Sequence TTGCTGGTTCTCTTGCTCCAGC has a sensor-assay potency score (higher = more potent) of -0.982.

What follows are sequences tested against GRK1 in the same assay as above. Details: shRNA.
In the case of TTTGCGTAGACAGTTTTGGAGT, the sensor-assay potency score (higher = more potent) was -0.657.
For TAGACAGTTTTGGAGTCTGGGA, the sensor-assay potency score (higher = more potent) was -1.3.
TAGTCCTCGATGTCTTTCCAGA showed a sensor-assay potency score (higher = more potent) of -1.36.
